Pf growth 96h – P. falciparum growth inhibition at 96 hours. P. falciparum luciferase reporter growth, 96 h. Potency, µM (highest dose often 28.7 µM), without a hit: at the top dose activity change, negative = inhibition, usual class: inhibitors. hit rate 6.9% among 320,000; further: potency means the concentration at half of the fitted maximal effect; on the % scale 0 is the no-effect control and ±100 the full control effect
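96 h incubation, 37 C, 5% CO2, of luciferase-reporter P. falciparum-infected RBCs (2% hematocrit, 0.05% parasitemia final) with test compounds; endpoint luminescence.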
SARS PLP yeast – blocks SARS-CoV papain-like protease in a yeast assay; S. cerevisiae expressing SARS-CoV PLpro, growth rescue; Potency, µM (highest dose often 32.9 µM), for the others: top-dose activity, positive = growth rescue, usual class: activators; hit rate 0.19% among 330,000; AID 485353; calls by dose curve; further: potency means the concentration at half of the fitted maximal effect; 0% is about no effect; nearly all actives have a fitted effect of over 55% in size
AMA1 RON2 block – disrupts binding of P. falciparum AMA1 to RON2; AlphaScreen AMA1-biotinylated RON2 peptide binding; Potency, µM (doses to about 58.2 µM), for inactives: at the top dose activity change, negative = inhibition, actives largely listed as inhibitors; hit rate 0.2% among 360,000; AID 720542;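 further: potency means the concentration at half of the fitted maximal effect; 0% = vehicle wells and -100% = peptide control; nearly all actives have a fitted effect of over 45% in size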
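AMA1 (3D7) with his tag at 25 nM final met compounds first, then biotinylated RON2 peptide at 25 nM; detection used donor plus acceptor beads, 10 µg/mL apiece, read by AlphaScreen after 30 min at room temperature.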
Cycloheximide cs – counter-screen for Shiga toxin inhibitors: cycloheximide protein synthesis inhibition; hit rate 12% among 300,000; AID 2314; max response, %; cell reporter, cycloheximide protein synthesis inhibition counterscreen; in the data active means max response mostly above about 13%, no sharp cut-off; inactive means mostly below about 14%; further: read at 38.3 µM for the half of the compounds with a filed dose; 0% is about no effect
Pf growth 48h – P. falciparum growth inhibition at 48 hours (one generation); P. falciparum luciferase growth in erythrocytes, 48 h; Potency, µM (series often up to 28.7 µM), inactives show at the highest dose activity change, negative = inhibition, most hits filed as inhibitors; hit rate 5.9% among 310,000; further: potency means the concentration at half of the fitted maximal effect; on the % scale 0 is the no-effect control and ±100 the full control effect
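Firefly luciferase activity from engineered P. falciparum reports growth; inhibitors lower the luminescent signal. Cultures contained 2% hematocrit erythrocytes at 0.1% final parasitemia.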
Shiga toxin inh – Shiga toxin inhibition; inhibition, % at 38.7 µM; AID 2315; Vero cells, Shiga toxin protein synthesis inhibition reporter; hit rate 9.2% among 290,000; in the data active means inhibition mostly above about 28%, no sharp cut-off; inactive means mostly below about 43%; further: 0% is about no effect
* hit, by the source's call; i = inactive; u = inconclusive; x = no result shown; + = active, no number; ! = not active in a repeat; [ ] = another dose, or the depositor's remark. Shown are actives, neighbours in structure and some others; about 19% of the full set was active somewhere. Unless noted, the call rests on the fitted dose curve; in most records, active means well fitted curve in the direction sought with a large enough effect; inconclusive means small, poorly fitted or top-dose-only effect, or another doubt; inactive means no such curve, though single readings can be large; an effect the other way counts as inactive or inconclusive.

SMILES	Pf growth 96h	SARS PLP yeast	AMA1 RON2 block	Cycloheximide cs	Pf growth 48h	Shiga toxin inh
CCS(=O)(=O)c1ccc2oc(Nc3ccccc3Br)nc2c1	184%	-2%	-23%	35*	296%	79*
Cc1ccc(N=C2NC(=O)/C(=C/C=C/c3ccco3)S2)cc1	u	-22%	-16%	13	u	27
CC(=O)Oc1ccc(Cn2cnc3cc4ccccc4cc32)cc1	51%	-1%	33%	15*	11%	19
C=CCNC(=O)CSc1nc2cc(C(=O)OCC)ccc2n1CC	10µM*	2%	-6%	-2	x	-4
CCCC(=O)N(Cc1cc(=O)[nH]c2ccccc12)c1ccc(C)cc1C	u	-1%	-5%	-3	u	-4
C/C(=N\Nc1ccc(S(=O)(=O)N2CCCCC2)cn1)c1cccc(Br)c1	u	-15%	0%	x	10µM*	x
Cc1cc(-c2ccc(C(C)C)c(S(=O)(=O)N3CCOc4ccccc43)c2)on1	19%	2%	-7%	-2	15µM*	-2
O=C(COc1ccc(Cl)cc1Cl)N/N=C/c1cccnc1	5%	0%	-1%	-4	u	-7
NC(=O)Oc1ccc(Cc2ccccc2)cc1	-18%	x	x	x	-2%	x
COC(=O)c1ccc(C(=O)OCc2nc3cc4ccccc4cc3[nH]2)cc1	u	-19%	-8%	29*	63%	14*
COc1cc2c(C(=O)N3CCN(c4ccccc4F)CC3)cn(C)c(=O)c2cc1OC	u	-7%	-12%	-5	u	-5
CC(C)N(C(=O)c1nn(C)c2c1CSc1ccccc1-2)C1CCCCC1	2.1µM*	-5%	14%	-1	-24%	-3
O=C(CSc1nc2ccccc2o1)N1c2ccccc2Sc2ccc(C(F)(F)F)cc21	u	-2%	-4%	8	13µM*	9
CCOC(=O)N1CCN(C(=O)C2CCN(Cc3nc(-c4ccccc4C)oc3C)CC2)CC1	-27%	1%	6%	-7	x	-17
Cc1ccc(CN2CCC(C(=O)c3ccc(F)cc3)CC2)cc1	x	x	-6%	x	x	x
Cc1cc(C)nc(NN=C2CCCC2)n1	u	10%	46%	5	12µM*	12
Cc1nn(CC(=O)NCCc2cccs2)c(=O)c2nn(-c3ccccc3)c(C)c12	u	-4%	-9%	22*	-8%	19*
O=[N+]([O-])c1ccc(Cl)c(/C=N/N2CCN(c3ccccc3)CC2)c1	20%	-2%	u	-3	-8%	11
O=C(CSc1nnc2ccc3ccccc3n12)c1ccc(F)cc1	41%	0%	x	x	37%	x
Nc1ccc(C#Cc2ccc3oc4ccccc4c(=O)c3c2)cc1	x	x	-3%	x	x	x
Oc1ccc2c(c1)OCC1(O)Cc3cc(O)c(O)cc3C21 (stereo not drawn)	x	x	13µM*	x	x	x
Cc1ncc([N+](=O)[O-])n1CC(=O)N/N=C/c1ccccc1F	1%	0%	-13%	2	8%	-2
COc1cc(/C=C/c2cc[n+](C)cc2)ccc1OCC(=O)Nc1ccccc1	-10%	-3%	-8%	22	3.7µM*	36
CC(C)S(=O)(=O)c1ccc(C(=O)Nc2ccc(F)cc2F)cn1	37%	-1%	17%	-2	6%	-4
Cc1cc(NC(=O)c2cnn3cccnc23)no1	x	9%	u	54*	121%	141*
SMILES	Pf growth 96h	SARS PLP yeast	AMA1 RON2 block	Cycloheximide cs	Pf growth 48h	Shiga toxin inh
C/C(=N\Nc1ccccn1)c1ccc(C(C)C)cc1	u	9%	-10%	47*	u	104*
O=C(N/N=C/C1CC2CCC1C2)c1c[nH]c2ccccc12 (stereo not drawn)	-11%	-2%	65%	23*	19%	40
CCOc1ccccc1OCCn1ncc2ccc(OC)c(OC)c2c1=O	u	11%	-7%	18*	-11%	27
C=CCOC(=O)C1=C(C)NC(SC)=C(C#N)C1c1cccs1 (stereo not drawn)	u	-2%	4%	-5	u	-20
COc1ccc(C)cc1NC(=O)CN(C)S(=O)(=O)c1ccc2c(c1)CC(C)N2C(C)=O (stereo not drawn)	7.4µM*	-6%	-10%	19	-22%	1
CCOC(=O)c1ccccc1NC(=O)CN1C(=O)NC(C)(CCc2ccccc2)C1=O (stereo not drawn)	u	-10%	-11%	x	u	x
CCSc1nnc(NC(=O)C2Cc3ccccc3CN2S(=O)(=O)CC)s1 (stereo not drawn)	13µM*	3%	63%	30*	-7%	30
O=C(Nc1ccc2nn(-c3ccc(F)cc3)nc2c1)c1cccnc1	10%	-1%	5%	13	u	-8
COc1ccc(C(=O)CSc2nnc(-c3cccnc3)n2Cc2ccco2)cc1	0%	14%	6%	-1	0%	-5
Cc1ccccc1N(C)C(=O)C1CCCN(c2ncnc3c2nc2n3CCCCC2)C1 (stereo not drawn)	-3%	-5%	-5%	9	u	-2
COc1ccc(N2CC(C(=O)Nc3nnc(SCCC4OCCO4)s3)CC2=O)cc1 (stereo not drawn)	13µM*	-6%	17%	0	u	-5
CCOc1ccc(-c2nc3ccc(-c4nc5ccc(N6CCN(C)CC6)cc5[nH]4)cc3[nH]2)cc1	x	x	x	7	x	54
COc1ccc(OC)c(/C=N/NC(=O)C(=O)N/N=C/c2cc(OC)ccc2OC)c1	x	x	35%	x	x	x
Cc1c(CCOC(=O)C23CC4CC(CC(C)(C4)C2)C3)sc[n+]1Cc1ccccc1	12µM*	-18%	21%	-1	3.3µM*	-12
CCOC(=O)/C=C/c1cc(F)c(S(=O)(=O)N2CCN(S(=O)(=O)c3ccc4c(c3)OCCO4)CC2)cc1F	x	x	x	-4	x	21
COc1ccc(CN2CCOCCOCCN(Cc3ccc(OC)cc3)CCOCCOCC2)cc1	u	-1%	-2%	-3	13µM*	6
O=C(Nc1ccc(O)c2c(=O)cc(-c3ccccc3Cl)oc12)c1ccc(F)cc1	-7%	0%	18%	88*!	4%	100*!
CCCc1cc(C(=O)N/N=C/c2cccn2C)cs1	2%	0%	-12%	62*	-22%	110*
O=C(Nc1ccccc1)c1cccc(S(=O)(=O)NCc2ccco2)c1	55%	-11%	7%	50*	-8%	52*
O=[N+]([O-])c1cccc(NNS(=O)(=O)c2ccccc2F)c1	28%	-4%	-23%	1	40%	-8
Cc1ccc(-c2cc(C(=O)N3CCCC3)c3ccccc3n2)s1	u	-5%	3%	20*	-7%	52*

Compound activity as filed in PubChem BioAssay.
